Hits are enriched below; roughly 2.8% of the tested compounds scored in any of these assays.
Pol iota inh: inhibitors of human DNA polymerase iota. Q9UNA4. Pol iota fluorescent replication assay, 10 min. Potency, µM (series often up to 115 µM), most hits filed as inhibitors. hit rate 1% among 390,000
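Fluorescent replication assay read twice, at 0 min and 10 min after adding 50 nM (final) substrate. Enzyme (10 nM) and compounds were first incubated 15 min at room temperature; enzyme-free buffer wells were negative controls.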
Pol eta inh: DNA polymerase eta (human) inhibition; recombinant Pol eta, fluorescent DNA replication assay; hit rate 1.2% among 390,000; Q9Y253; Potency, µM (titrated, usually from 114 µM), usual class: inhibitors
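Pol eta at 10 nM preincubated with compounds 15 min at room temperature; reaction started with fluorescent substrate (50 nM final) and read kinetically at 0 and 10 min.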
PI4K2A inh: PI4K2A (human) kinase inhibition; Q9BTU6; purified PI4K2A, ADP-Glo luminescence, 1 h; hits give low values; activity change, negative = inhibition, % at 76.9 µM; hit rate 0.13% among 420,000; in the data active = activity change below about -50%; inconclusive = mostly about -30% to -49%
Target sequence (Q9BTU6 whole entry, looked up): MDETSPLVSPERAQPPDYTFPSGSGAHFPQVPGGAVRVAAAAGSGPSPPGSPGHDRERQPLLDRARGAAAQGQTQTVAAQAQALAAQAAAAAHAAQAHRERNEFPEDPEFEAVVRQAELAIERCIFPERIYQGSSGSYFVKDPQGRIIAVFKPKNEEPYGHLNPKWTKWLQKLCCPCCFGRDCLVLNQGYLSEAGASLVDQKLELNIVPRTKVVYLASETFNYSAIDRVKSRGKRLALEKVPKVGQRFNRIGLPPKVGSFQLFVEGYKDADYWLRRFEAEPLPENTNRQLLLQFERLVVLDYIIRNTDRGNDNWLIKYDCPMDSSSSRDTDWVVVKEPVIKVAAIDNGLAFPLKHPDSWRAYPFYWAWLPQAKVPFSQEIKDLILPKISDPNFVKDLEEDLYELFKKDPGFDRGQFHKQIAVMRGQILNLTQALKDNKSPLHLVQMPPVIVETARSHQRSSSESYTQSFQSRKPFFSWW
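PI4K2A activity was measured by ADP-Glo luminescence: enzyme (4 ug/mL stock) and phosphatidylinositol (1.2 mM stock) in Tris pH 7.5/MgCl2/EGTA/Triton X-100 buffer were reacted with ATP (300 microM stock) for one hour at ambient temperature.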
POLB inh: DNA polymerase beta (human) inhibition; Pol beta primer extension/strand displacement, fluorescence kinetic; Potency, µM (highest dose often 114 µM), actives largely listed as inhibitors; hit rate 1.3% among 340,000; AID 485314
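Preincubation: enzyme (10 nM) with compound, 15 min, RT. Reaction: substrate added to 50 nM final. Reads: 0 and 10 min. Analysis: normalized, Hill fit.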
Pol kappa inh: blocks human DNA polymerase kappa activity; Q9UBT6; purified Pol kappa, fluorescent DNA synthesis assay, 10 min; Potency, µM (doses to about 107 µM), hits mostly inhibitors; hit rate 0.53% among 400,000
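Enzyme at 10 nM met test compounds for 15 min at room temperature. Substrate addition (50 nM final) began the reaction, which was monitored by fluorescence at 0 and 10 min.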
PI5P4K alpha inh: blocks human PI5P4K alpha kinase activity; P48426; PI5P4Kalpha enzyme, ADP-Glo luminescence, 60 min; hits give low values; max response, %; hit rate 1.2% among 330,000; active = max response of -50% or lower; inconclusive = between -30% and -50%; inactive = -30% or higher; note: value at the top dose of about 77 µM
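Single end-point luminescence (ADP-Glo) quantified ADP from PI5P4Kalpha turnover; ATP 5 microM final, 1 h at RT, 0.1% CHAPS and 0.28 mM EGTA in HEPES pH 7.4.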
Hits are given with their value; ! = not confirmed by another sample. Unless noted, calls come from the whole dose curve; as a rule, active = well fitted inhibition curve with a large enough effect; inconclusive = small, poorly fitted or top-dose-only effect, or another doubt; inactive = no such curve, though single readings can be large or run the other way.

How did O=C1CCN(Cc2ccccc2)CCN1CCSc1ccccc1 do in these assays?
Pol iota inh: 79µM!; Pol eta inh: inactive; PI4K2A inh: inactive; POLB inh: inactive; Pol kappa inh: inconclusive; PI5P4K alpha inh: inactive

What do the screens show for `CC(NS(=O)(=O)c1ccccc1)C(=O)NCc1ccco1` (stereo not drawn)?
Pol iota inh: 40µM; Pol eta inh: inconclusive; PI4K2A inh: inactive; POLB inh: inconclusive; Pol kappa inh: inconclusive

How did Cc1ccc(NC(=O)CSc2nc(-c3ccco3)nc3cc(=O)[nH]n23)cc1 do in these assays?
Pol iota inh: inconclusive; Pol eta inh: inactive; PI4K2A inh: inactive; POLB inh: 50.1µM; Pol kappa inh: inactive

What do the screens show for `CN(C)CCOc1nc(-c2ccccc2)nc2c1oc1ccccc12`?
Pol iota inh: inconclusive; Pol eta inh: inconclusive; PI4K2A inh: inactive; POLB inh: 45µM; Pol kappa inh: inactive; PI5P4K alpha inh: inactive

What do the screens show for `O=C(O)C1C2C=CC(O2)C1C(=O)NCCC1=CCCCC1` (stereo not drawn)?
Pol iota inh: inconclusive; Pol eta inh: 50µM; PI4K2A inh: inactive; POLB inh: inconclusive; Pol kappa inh: inactive

How did NCCCCCCCCCCNCCCN do in these assays?
Pol kappa inh: inactive

Results for CCC(C)C(NC(=O)OC(C)(C)C)C(=O)NC1COC2CC(n3cc(C)c(=O)[nH]c3=O)OC12 (stereo not drawn) ?
Pol iota inh: inactive; Pol kappa inh: inactive

Results for C=CCn1c(SCC(=O)NCCc2ccccc2)nnc1C1CC1 ?
Pol iota inh: inactive; Pol eta inh: inactive; PI4K2A inh: inactive; Pol kappa inh: inactive; PI5P4K alpha inh: inactive

What do the screens show for `N#CCC(=O)Nc1ccc(C(=O)OCC(=O)N=c2sccn2Cc2ccccc2Cl)cc1`?
Pol iota inh: inconclusive; Pol eta inh: inconclusive; PI4K2A inh: inactive; Pol kappa inh: inactive; PI5P4K alpha inh: -52.7

What do the screens show for `COc1ccc(C(=O)Nc2nnc(CC(=O)N/N=C/c3ccc(O)cc3O)s2)cc1`?
POLB inh: 5.01µM

How did Cc1cc(-c2ccccc2)[nH]c(=O)c1C#N do in these assays?
Pol iota inh: inactive; Pol eta inh: inactive; PI4K2A inh: inactive; POLB inh: inactive; Pol kappa inh: inactive; PI5P4K alpha inh: inactive

How did O=c1ccc2ccc(O[C@@H]3O[C@H](CO)[C@@H](O)[C@H](O)[C@H]3O)c(O)c2o1 do in these assays?
Pol iota inh: inactive; Pol eta inh: inactive; PI4K2A inh: inactive; Pol kappa inh: inactive; PI5P4K alpha inh: inactive

Results for CC1(C)OC(=O)C2(Cc3cc([N+](=O)[O-])ccc3N3CCCCC32)C(=O)O1 (stereo not drawn) ?
Pol iota inh: inactive; Pol kappa inh: inactive

Results for CCOC(=O)c1c(S(=O)(=O)NCC(=O)Nc2cccc(CC)c2)c(C)n(C)c1C ?
Pol iota inh: inactive; Pol eta inh: inactive; PI4K2A inh: inactive; POLB inh: inactive; Pol kappa inh: inactive

Results for Clc1cccc(CNC2CCC23CCCCC3)c1 (stereo not drawn) ?
PI4K2A inh: inactive

What do the screens show for `O=C(CNc1cccc2ccccc12)N/N=C/C=C/c1ccco1`?
Pol iota inh: inactive; Pol eta inh: inactive; PI4K2A inh: inactive; POLB inh: inactive; Pol kappa inh: inactive; PI5P4K alpha inh: inactive

Results for CN1C(=O)S/C(=C/c2cccn2-c2cccc(C(=O)O)c2)C1=O ?
Pol iota inh: inconclusive; Pol eta inh: 50µM; PI4K2A inh: inactive; POLB inh: inconclusive; Pol kappa inh: inactive; PI5P4K alpha inh: inactive

What do the screens show for `CCOC(=O)C1=C(CS(=O)(=O)c2ccc(OC)c(Cl)c2)NC(=O)NC1c1cccc(OC)c1` (stereo not drawn)?
Pol iota inh: inactive; Pol eta inh: inactive; PI4K2A inh: inactive; POLB inh: inactive; Pol kappa inh: inactive

What do the screens show for `COC(=O)c1ccc(Cn2c(SCc3ccccc3F)nc3ccncc32)cc1`?
Pol iota inh: inactive; Pol eta inh: inactive; PI4K2A inh: inactive; POLB inh: inactive; Pol kappa inh: inactive

What do the screens show for `Cc1sc2nc(SCC(=O)Nc3ccc(Cl)c(C(=O)O)c3)[nH]c(=O)c2c1C`?
Pol iota inh: inactive; Pol eta inh: inactive; PI4K2A inh: inactive; Pol kappa inh: inactive; PI5P4K alpha inh: inactive

How did COc1cc(C2NC(=O)C(C#N)=C(S)N2c2ccccc2)ccc1OC(C)C (stereo not drawn) do in these assays?
Pol iota inh: 28.2µM; Pol eta inh: inactive; PI4K2A inh: inactive; POLB inh: inactive; Pol kappa inh: inactive; PI5P4K alpha inh: inactive

What do the screens show for `COc1cc2nc(NC3CCN(C)CC3)nc(N3CCCN(C)CC3)c2cc1OC`?
Pol iota inh: inactive; Pol kappa inh: inactive

How did Cc1cc2nc(/C(C#N)=C\c3ccc(-c4ccccc4C(=O)O)o3)[nH]c2cc1C do in these assays?
Pol iota inh: inconclusive; Pol eta inh: 25µM; PI4K2A inh: inactive; POLB inh: inconclusive; Pol kappa inh: inconclusive; PI5P4K alpha inh: inactive

What do the screens show for `COC(=O)Cc1cc(=O)n(-c2nc3ccccc3[nH]2)[nH]1`?
Pol iota inh: inactive; Pol eta inh: inactive; PI4K2A inh: inactive; POLB inh: 79µM; Pol kappa inh: inactive

Results for O=C1NC(=S)N/C1=C/c1ccc(-c2c(Br)cc([N+](=O)[O-])cc2Br)o1 ?
POLB inh: 8.91µM

How did C#CCCc1cocc1/C=[N+](\[O-])c1ccc(C(=O)OCC)cc1 do in these assays?
Pol iota inh: 35.5µM; Pol eta inh: inactive; PI4K2A inh: inactive; Pol kappa inh: inconclusive; PI5P4K alpha inh: inconclusive

How did COn1c2c(c3c4nonc4ccc31)CCCC2 do in these assays?
Pol iota inh: 22.4µM; Pol eta inh: inactive; PI4K2A inh: inactive; POLB inh: inactive; Pol kappa inh: inactive

How did O=C(N/N=C/c1cccc(O)c1)NC1CCCCC1 do in these assays?
Pol iota inh: inactive; Pol eta inh: inactive; PI4K2A inh: inactive; POLB inh: inactive; Pol kappa inh: inactive; PI5P4K alpha inh: inactive

How did Cc1ccc(NC(=O)CN2C(=O)CCc3cc(S(=O)(=O)N4CCOCC4)ccc32)cc1N(C)C do in these assays?
Pol iota inh: inactive; Pol eta inh: inactive; PI4K2A inh: inactive; POLB inh: inactive; Pol kappa inh: inactive

Results for Cc1cccc(C)c1NC(=O)/C(C#N)=C/c1ccc(-c2ccc(C(=O)O)cc2)o1 ?
Pol iota inh: inactive; Pol eta inh: 50.1µM; PI4K2A inh: inactive; POLB inh: inconclusive; Pol kappa inh: inconclusive; PI5P4K alpha inh: inconclusive

Results for Cc1ccc2nc(/C(C#N)=C\c3ccc(N4CCOCC4)o3)[nH]c2c1 ?
Pol iota inh: inconclusive; Pol eta inh: inconclusive; PI4K2A inh: inactive; POLB inh: 35µM; Pol kappa inh: inactive; PI5P4K alpha inh: inactive

High-throughput results from PubChem.
